Screening results (PubChem)
Sampled rows, rich in hits. Any-hit rate of the full collection: about 1.3%.
ERG-DNA inh: qHTS for Small Molecule Inhibitors of the ERG Ets/DNA interaction; Transcriptional regulator ERG (Homo sapiens), P11308; fluorescence polarization, His-ERG Ets domain / labelled DNA; Potency, µM (series often up to 76.9 µM), without a hit: top-dose FP activity, negative = inhibition, usual class: inhibitors; 370,000 compounds, 0.028% hits; AID 624246, 2012; active = well fitted inhibition curve with a large enough effect in the polarisation, with a control signal flat; inconclusive = small, poorly fitted or top-dose-only effect, or effect the other way, or a change in a side signal; inactive = no such curve, though single readings can be large or run the other way; the % refers to the polarisation;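 note: polarization taken with two DNA probes labelled with fluorescein and Texas red; potency is the fitted concentration of half-maximal effect; % of control where 0% means no effect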
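His-tagged ERG Ets domain (1 uM in the protein solution; 300mM KCl, 50mM Tris-HCl, 1mM EDTA, 1mM DTT, pH 7.5) received compound, then a probe mix of 5 nM fluorescein-DNA and 100nM Texas-615-DNA. Fluorescence polarization was read for both dyes.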
Giardia killer: Small Molecules that selectively kill Giardia lamblia: qHTS. 340,000 compounds, 0.15% hits. activity change, % at 7.66 µM, hits read low. Giardia lamblia trophozoite viability. AID 540267, 2011; in the data active = activity change below about -80%; inconclusive = between about -30% and that limit;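 note: parasites exposed to compound for two days anaerobically before the ATP read; % is set by controls: 0 for no effect and ±100 for the full control effect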
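Each well holds 100 Giardia trophozoites and compound. After two days (48 hrs) at 37 deg C in anaerobic conditions, ATP is quantified by luminescence.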
miR-21 reporter: qHTS Assay for Modulators of miRNAs and/orActivators of miR-21. AID 2288, 2010. HeLa miR-21 FLuc reporter, luciferase, 48 h. 340,000 tested, under 10 active. Potency, µM (series often up to 38.3 µM), for the others: top-dose activity change, positive = activation, hits mostly activators;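 note: % of control where 0% means no effect; miR-21 action dims this reporter so a rising signal means less miR-21 action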
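HeLa miR-21-FLuc reporter line, endogenous miR-21; 2000 cells/well in DMEM/10% FBS; compound titration up to ~40uM final, 48 h, 37 degree Celsius; luciferase detection reagent, 15 min lysis, CCD luminescence.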
PTHR1 ag: qHTS for PTHR1 Agonists: Primary Screen. 410,000 compounds, 0.075% hits. HEK293 GP2 PTHR1 cells, GloSensor cAMP luminescence, 1 h. Potency, µM (doses to about 115 µM), inactives show top-dose activation, hits mostly activators; note: potency is the fitted concentration of half-maximal effect; nearly all actives have a fitted effect of over 55% in size
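HEK-293-derived GP2 cells expressing PTHR1 and a GloSensor cAMP reporter, 3,000/well, plated overnight, given luciferin plus IBMX (each 0.5 mM as added) for 1 h at 37 °C, then compound for 1 h at 37 °C. Luminescence was read after 15 min at room temperature.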
12-LOX inh: Primary qHTS assay for inhibitors of human arachidonate 12S-lipoxygenase (ALOX12): Round 2 | purified 12hLO, xylenol orange hydroperoxide absorbance | Potency, µM (series often up to 108 µM), without a hit: top-dose activity change, negative = inhibition, most hits filed as inhibitors | 580,000 compounds, 1.1% hits | AID 1671190, 2021; note: potency is the fitted concentration of half-maximal effect; % is set by controls: 0 for no effect and ±100 for the full control effect
Target sequence (P18054 whole entry, looked up): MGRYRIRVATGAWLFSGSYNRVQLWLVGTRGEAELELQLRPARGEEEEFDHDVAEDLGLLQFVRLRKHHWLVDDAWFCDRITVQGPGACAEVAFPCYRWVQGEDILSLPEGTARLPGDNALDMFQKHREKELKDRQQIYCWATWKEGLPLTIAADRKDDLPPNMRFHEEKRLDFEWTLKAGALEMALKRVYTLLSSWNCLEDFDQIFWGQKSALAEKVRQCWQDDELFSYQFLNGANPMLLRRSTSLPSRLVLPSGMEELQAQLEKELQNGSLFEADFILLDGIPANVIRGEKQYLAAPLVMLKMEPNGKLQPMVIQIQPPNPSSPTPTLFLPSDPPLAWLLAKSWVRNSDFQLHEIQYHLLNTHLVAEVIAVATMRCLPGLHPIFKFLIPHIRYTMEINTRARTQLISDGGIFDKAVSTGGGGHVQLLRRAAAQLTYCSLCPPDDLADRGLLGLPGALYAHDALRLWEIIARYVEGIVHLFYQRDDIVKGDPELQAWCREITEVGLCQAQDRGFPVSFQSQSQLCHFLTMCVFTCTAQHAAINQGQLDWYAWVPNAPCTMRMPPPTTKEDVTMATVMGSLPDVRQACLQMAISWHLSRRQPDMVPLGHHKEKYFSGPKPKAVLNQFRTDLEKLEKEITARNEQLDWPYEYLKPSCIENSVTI
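Hydroperoxide product was detected by ferrous iron/xylenol orange as the 573 to 405 nm absorbance ratio. Arachidonic acid at 40 uM (final) was turned over for 30 min at room temperature by 150 nM human 12hLO, pH 7.0 Hepes buffer, after 15 min compound preincubation.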
PINK1 expr mod: A Quantitative High throughput Screen to Identify Chemical Modulators of PINK1 Expression; PINK1 immunofluorescence, high-content cytometry, 24 h; 410,000 compounds, 0.2% hits; Potency, µM (titrated, usually from 76.6 µM), without a hit: at the highest dose activation (PINK1 increase), most hits filed as activators; active = well fitted activation curve with a large enough effect; inconclusive = small, poorly fitted or top-dose-only effect; cell line not stated here; note: potency is the fitted concentration of half-maximal effect; % of control where 0% means no effect; nearly all actives have a fitted effect of over 65% in size
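Cells are seeded, rested 12 hours, then given compound at five concentrations or DMSO for 24 hours. After fixation, blocking and antibody staining, PINK1 amount and mitochondrial localization are scored; CCCP serves as control.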
An asterisk follows results filed as active; i = inactive; u = inconclusive; x = no result given; ! = a repeat was not active; [ ] = remark or other dose. Unless noted, calls come from the whole dose curve; as a rule, active = well fitted curve in the direction sought with a large enough effect; inconclusive = small, poorly fitted or top-dose-only effect, or another doubt; inactive = no such curve, though single readings can be large; an effect the other way counts as inactive or inconclusive.

SMILES	ERG-DNA inh	Giardia killer	miR-21 reporter	PTHR1 ag	12-LOX inh	PINK1 expr mod
CCOC(=O)C1CCN(C(=O)COC(=O)CSc2ccccc2C)CC1	0%	0	x	i	-35%	1%
CCOC(=O)C1=C(C(=O)OCC)C2N(Cc3ccc(C(F)(F)F)cc3)c3ccccc3[C@@]23C[C@@H](C(=O)OC)N(S(=O)(=O)c2ccccc2C)C3=N1 (stereo not given in full)	x	x	x	x	7%	x
CC(=O)N1CCc2cc(S(=O)(=O)CCC(=O)NCc3ccc4c(c3)OCO4)ccc21	5%	0	-21%	-14%[57.5 µM]	82%	0%
Cc1ccc(-c2cc(C(=O)N3CCN(C(=O)c4ccco4)CC3)c3ccccc3n2)o1	x	x	x	x	18µM*	x
O=C(CCC1CCN(CCCn2cccn2)CC1)NC1CCN(Cc2ccccc2)C1 (stereo not given)	x	x	x	x	-9%	x
CC(=O)C1C(=O)CC(C)(O)C(C(C)=O)C1c1ccccc1 (stereo not given)	5%	2	1%	-12%	-5%	-2%
COc1ccc([C@H]2N[C@]3(CCCN(Cc4ccc(F)cc4)C3=O)[C@H]3C(=O)N(Cc4ccccc4)C(=O)[C@@H]23)cc1	x	x	x	-43%	35µM*	0%
O=C(O)c1cc(O)c2ccccc2c1O	x	x	x	x	71µM*	x
O=C1c2cccnc2-c2ncccc21	-1%	0	2%	i	-4%	-3%
S=C(NCCc1ccc(Cl)cc1Cl)NC1CCCCC1	x	x	x	x	18µM*	x
CC/C(=N\NC(=O)OC)c1ccc(OC(F)F)cc1	-10%	-7	-1%	-15%	2%	2%
CCn1c(CC2CCN(C(=O)CCc3ccc4c(c3)OCO4)CC2)nn(C)c1=O	x	x	x	x	-14%	x
CC(C)[C@@H]1Cc2[nH]c(=S)[nH]c(=O)c2[C@H](CCc2ccccc2)O1	x	x	x	-8%	45µM*	-1%
CCc1ccc(C2CC(=O)N3CN(c4ccccc4)CSC3=C2C#N)cc1 (stereo not given)	4%	-16	-6%	i	u	1%
O=C(O)CC(CCc1ccccc1)OC1OC(CO)C(O)C(O)C1O (stereo not given)	-1%	-15	0%	-46%	45µM*	1%
Cc1ccc(C2=Nc3ccccc3N(CC(=O)NCc3ccccc3Cl)C(=O)C2)cc1C	-3%	x	-13%	i	-23%	1%
CC(C(=O)N1CCCCC1)N1CCN(S(=O)(=O)c2ccc(Cl)cc2)CC1 (stereo not given)	16%	4	x	-39%	1µM*	-1%
O=c1[nH]c2ccc(S(=O)(=O)Nc3c(NC4CCCCC4)c4ccccc4oc3=O)cc2o1	x	x	x	x	40µM*	x
N/C(=N\O)c1ccc([N+](=O)[O-])s1	0%	-88*	-3%	i	0%	1%
CC(C)c1ccc(Nc2n[nH]c(=S)s2)cc1	x	x	x	-2%	6.3µM*	0%
CN1CCC(NC(=O)c2ccc3c(c2)n(Cc2ccc(F)cc2)c(=O)c2ccnn23)CC1	x	x	x	x	20µM*	x
Cc1ccc(-c2ccc(/C=C3\C(=O)ON=C3c3ccccc3)o2)c([N+](=O)[O-])c1	4%	0	-7%	-52%[57.5 µM]	4.5µM*	-2%[38.3 µM]
CC(C)(C)NC(=O)C(c1cccc2ccccc12)n1c(=O)c(-c2ccco2)nc2ccccc21 (stereo not given)	x	x	x	-23%	45µM*	x
COc1cc(/C=C2/C(=O)NN(c3ccc(Cl)cc3)C2=O)cc(Br)c1O	3%	1	-1%	-1%	0%	1%
Cc1ccc(S(=O)(=O)N2[C@@H](c3ccc(C(C)(C)C)cc3)C(C(=O)O)=CC[C@H]2c2ccc(C(C)C)cc2)cc1	3%	-16	x	-96%	40µM*	u
SMILES	ERG-DNA inh	Giardia killer	miR-21 reporter	PTHR1 ag	12-LOX inh	PINK1 expr mod
CCN1c2cc(C(=O)Nc3cccc(Cl)c3)ccc2C(=O)N2CCCCC21 (stereo not given)	x	x	x	x	-2%	x
O=S(=O)(c1ccc(Br)cc1)N1CCN(c2nc(-c3cccs3)nc3ccccc23)CC1	x	-13	x	x	x	-1%
O=C(O)CC(c1ccncc1)c1c[nH]c2ccccc12 (stereo not given)	x	x	x	x	3.5µM*	x
COc1ccc(CC(=O)NNC(=O)COc2ccc(C)cc2)cc1S(=O)(=O)N1CCOCC1	-1%	-4	x	-10%	18%	2%
CCCCCCN1C[C@H](O)[C@@H](n2cc(COC(=O)c3ccccc3)nn2)C[C@@H]1c1ccc(Cl)cc1	x	x	x	-50%	-115%	u
CCCCCCCCCn1c2c(c(=N)c3c1CCC3)CCC2	5%	45	u	-34%	x	-1%
CC(=O)OCC1=C(C(=O)O)N2C(=O)C(NC(=O)CCn3nc(C(F)(F)F)c(Br)c3C3CC3)C2SC1 (stereo not given)	-1%	0	0%	-24%	35µM*	-1%
Brc1cccc[n+]1CCC[n+]1ccccc1Br	x	x	x	x	x	-1%
Cc1nc(-c2ccccc2)sc1C(=O)NS(=O)(=O)c1ccc(CN2CCN(c3ccccc3)CC2)cc1	x	x	x	-23%	32µM*	-1%
CCOC(=O)N1CCN(Cc2nnc(-c3cccc(Br)c3)o2)CC1	-7%	-6	0%	-27%	0%	0%
CN1CCN(Cc2ccc(-c3ccc(C(C)(C)C#N)cc3)nc2)CC1	x	x	x	x	20µM*	x
COc1cccc(Nc2n[nH]c(=S)s2)c1	2%	-4	-38%	i	45µM*	1%
COC(=O)c1cc(Sc2c(Cl)cccc2Cl)ccn1	0%	-2	-3%	-25%	40µM*	5%
Cc1cc(C)c(C)c(S(=O)(=O)NCC2CN(Cc3ccccc3)CCO2)c1C (stereo not given)	x	x	x	x	29%	x
Oc1cccc(-c2c3nc(c(-c4cccc(O)c4)c4ccc([nH]4)c(-c4cccc(O)c4)c4nc(c(-c5cccc(O)c5)c5ccc2[nH]5)CC4)C=C3)c1	x	x	x	x	3.6µM*	x
CSC(C)C(=O)N1CCC2(CCC(=O)N(CCc3ccccc3)C2)CC1 (stereo not given)	x	x	x	x	13%	x
CCCCCC1(C)NC(=S)N(c2ccccc2)N1 (stereo not given)	10%	0	-19%	i	0.79µM*	6%
C=CCSC1=N/C(=C\C=C\c2ccco2)C(=O)S1	4%	-5	-5%	i	u	-1%
Cc1cccc[n+]1Cc1ccccc1	x	x	x	x	16µM*	x
Cc1ccc(CN2CC(C(=O)Nc3ccc(F)c([N+](=O)[O-])c3)CC2=O)cc1 (stereo not given)	-16%	-26	6%	-24%	u	1%
Cc1ccc([C@H]2N[C@]3(CCCN(Cc4ccc(C(F)(F)F)cc4)C3=O)[C@H]3C(=O)N(Cc4ccccc4)C(=O)[C@@H]23)cc1	x	x	x	-19%	u	2%
